Screens (PubChem BioAssay)
ST2 inh: blocks human ST2 binding to IL-33. Q01638. AlphaLISA ST2-Fc/biotin-IL-33 interaction, 1 h. inhibition, % for hits at 17 µM. actives 2.3% (n = 78,000); in the data active = inhibition above about 30%
Target sequence (Q01638 whole entry, looked up): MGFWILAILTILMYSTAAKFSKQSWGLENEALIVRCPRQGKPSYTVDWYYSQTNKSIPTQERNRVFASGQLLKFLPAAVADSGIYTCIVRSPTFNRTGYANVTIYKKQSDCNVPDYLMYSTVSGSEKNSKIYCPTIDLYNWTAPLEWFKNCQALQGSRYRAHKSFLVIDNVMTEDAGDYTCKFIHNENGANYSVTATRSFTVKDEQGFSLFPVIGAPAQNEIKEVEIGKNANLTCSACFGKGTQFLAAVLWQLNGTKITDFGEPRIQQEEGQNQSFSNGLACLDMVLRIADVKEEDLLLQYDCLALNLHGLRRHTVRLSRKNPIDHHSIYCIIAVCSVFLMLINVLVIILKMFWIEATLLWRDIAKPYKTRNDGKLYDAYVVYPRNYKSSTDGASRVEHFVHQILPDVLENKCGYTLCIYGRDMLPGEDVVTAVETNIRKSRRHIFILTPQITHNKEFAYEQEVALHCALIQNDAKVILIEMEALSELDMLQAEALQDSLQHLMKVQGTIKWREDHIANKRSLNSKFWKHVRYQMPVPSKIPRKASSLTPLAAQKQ
* = called active by the depositor; i = inactive; ! = not active in a repeat. The entries come from a sample that favours hits as a whole.

SMILES	ST2 inh
Cc1ccc(C(CC(=O)NCC2(c3ccccc3)CCOCC2)c2ccccc2)c(O)c1 (stereo not drawn)	i
Cc1nc(N2CCC(N3CCCCC3)CC2)nc2ccccc12	i
COc1ccc(C2SCCN2S(=O)(=O)c2ccc(C)cc2)cc1[N+](=O)[O-] (stereo not drawn)	i
Cc1ccc(-n2c(SC(C)C)nc3c(c2=O)SCC3)cc1	36%*!
O=C(CN(Cc1ccccc1)S(=O)(=O)c1ccc(F)cc1)Nc1ccccc1Br	i
COc1ccc(-c2c3c(=O)n(C)c(=O)n(C)c3cn2C)cc1	i
COc1cc(-c2nc(N3CCC(C)CC3)c3ccccc3n2)cc(OC)c1OC	i
CN1[C@@H](CCC(=O)N2CCc3ccccc32)CNC(=O)[C@@H]2[C@H]1CCN2Cc1ccccc1	i
Cc1ccc(O)c(Nc2c([N+](=O)[O-])c(=O)oc3ccccc23)c1	i
Cc1ccc(C)c(C2=C/C(=C3/c4ccccc4-c4ncccc43)C(=O)O2)c1	43%*
Cc1ccc(C2=N/C(=C\c3cccnc3)C(=O)O2)cc1[N+](=O)[O-]	i
O=C(Nc1nc(-c2ccc3ccccc3c2)cs1)c1cccs1	i
CC(=O)N1N=C(c2ccccc2)CC1c1ccc(Br)cc1 (stereo not drawn)	i
N#Cc1c(N=CN2CCCCC2)sc2c1CCCCC2	35%*
Cc1oc2c(c1C(=O)NCc1cccnc1Oc1ccccc1)C(=O)CCC2	i
O=C1/C(=C/C=C/c2ccco2)CC/C1=C\C=C\c1ccco1	96%*
C=CCN(CC=C)C(=O)CN1CC=C(n2c(=O)[nH]c3ccccc32)CC1	31%*
Nc1cccc(C(=O)Nc2ccccc2Cl)c1	i
CCN1CCN(C(=O)CCC2CCN(CC3=CC[C@H]4C[C@@H]3C4(C)C)CC2)CC1	i
COc1cc(OC)c(C=C2C(=O)OC3(CCCCC3)OC2=O)cc1Br	i
CCOC(=O)C1CCCN(C(=O)c2cn(CC(C)C)c(=O)c3cc(OC)c(OC)cc23)C1 (stereo not drawn)	i
CSC1=N/C(=C\c2ccccc2OCc2ccccc2)C(=O)S1	64%*
COC(=O)c1c(NC(=O)COc2ccccc2)sc2c1CCN(C(C)C)C2	i
COC(=O)[C@@H]1Cc2ncn(Cc3ccc(Cl)cc3)c2CN1S(C)(=O)=O	i
COc1ccc(S(=O)(=O)NC2CCCCC2C)cc1OC (stereo not drawn)	34%*!
SMILES	ST2 inh
Clc1ccccc1OCCCCN1CCNCC1	i
O=C(O)[C@H]1O[C@@H](Oc2c(-c3ccc(O)cc3)oc3cc(O)cc(O)c3c2=O)[C@H](O)[C@@H](O)[C@@H]1O	i
CCc1cccc(OCCOCCN2CCCC2)c1	i
COc1ccc(NC(=S)N[C@H]2C[C@H]3C(=O)NC[C@@H](CCC(=O)NC4CC4)N3C2)cc1	i
CN1CCN(c2nc3c(c(=O)n(C)c(=O)n3C)n2Cc2ccc(Cl)cc2Cl)CC1	i
Cc1ccccc1CC1SC(=Nc2ccccc2)NC1=O (stereo not drawn)	i
Cc1cc(N(C)C)nc(Nc2ccc(NC(=O)CC3CCCC3)cc2)n1	i
Cc1cc(CN2C(=O)C(=O)c3ccccc32)c(C)cc1CN1C(=O)C(=O)c2ccccc21	i
CC1=C(C(N)=O)C(c2cccnc2)n2nc(SCc3ccccc3Cl)nc2N1 (stereo not drawn)	i
COc1ccccc1/C=C/C1=NC(=C\c2ccc(Cl)cc2)/C(=O)O1	i
CN(C(=O)Cc1c(C(=O)O)[nH]c2ccccc12)c1ccc(Br)cc1	i
CCC(C)NC(=O)C1CCN(S(=O)(=O)N2CCCCC2)CC1 (stereo not drawn)	i
CN(C)C=NCCCn1c(N2CCCCC2)nc2c1c(=O)n(C)c(=O)n2C	i
COc1ccc(N=Cc2c(O)ccc3oc4c(c23)CCCC4)cc1	40%*
N#C/C(=C\c1ccccc1[N+](=O)[O-])c1nc(-c2ccc(Cl)cc2)cs1	31%*
CCc1cc(-c2ccc(C(=O)N(C)C)cc2)nc(N2CCCC2)n1	i
COC(CN(C(C)=O)C1CCCc2c1[nH]c1ccc(C)cc21)OC (stereo not drawn)	i
CCOc1ccc(C2C(=O)c3ccccc3C2=O)cc1	i
CC1CCC23COC(=O)C2=CC(O)CC3C1(C)CCC1=CC(=O)OC1O (stereo not drawn)	i
Cc1ccc(C)c(CN2CCCN(C)CC2)c1	i
Cc1c(N=Cc2cc(Br)cc(Br)c2O)c(=O)n(-c2ccccc2)n1C	i
O=C(O)CCC(=O)N[C@H]1CCN2C(=O)c3cc(-c4ccccc4F)ccc3NC(=O)[C@H]12	i
COc1ccc(/C=C/C#N)cc1	i
COc1ccc(CN2C[C@H](O)C[C@H]2c2nc(-c3ccccc3)no2)c(OC)c1OC	i
N#CCSc1nc2c(sc3ccccc32)c(=O)n1CCCN1CCCC1	i
SMILES	ST2 inh
Cc1cc(Nc2ccc(N(C)C)cc2)c2cc(Cl)ccc2n1	39%*
COc1cccc(NC(=O)CSc2nnc3ccccn23)c1	i
COc1ccc(C(=O)N2C[C@@H](O)[C@H](NCc3ncccc3C)C2)cc1	i
COc1ccc(-c2ccc3c(c2)C(=O)N2CC[C@H](NC(=O)c4cccc(F)c4)[C@H]2C(=O)N3)cc1	i
CCn1cc(C(=O)N2CCc3[nH]nc(-c4ccc(F)c(F)c4)c3C2)cn1	i
O=C(O)CCC(=O)N1CCOCC1	i
COc1cc(C(c2ccc(C)o2)c2ccc(C)o2)c([N+](=O)[O-])cc1OC	36%*
COc1ccc(-c2nc(N3CCCC3)nc3nn4c(C)c(CCC(=O)O)c(C)nc4c23)cc1	i
OCCN1CCN(c2nc(NCc3ccco3)c3ccccc3n2)CC1	i
Cc1ccc(SC(C)C(=O)NCc2cnn3ccccc23)cc1 (stereo not drawn)	i
COc1ccccc1OCCCOc1ccc(/C=C2/C(=N)N3C=CSC3=NC2=O)cc1OC	34%*
CC(C)(C)C(=O)Nc1nc(-c2ccc(Br)cc2)cs1	i
COc1cccc2c1OCC(c1n[nH]c(CCc3ccccc3)n1)C2 (stereo not drawn)	i
CCOc1ccc(NCC(=O)c2ccc(Br)cc2)cc1	i
COc1cc(CN2CCN(c3cccc(C)c3C)CC2)cc([N+](=O)[O-])c1O	i
Cc1cccc(NC(c2cccc(Cl)c2)c2ccc3cccnc3c2O)n1 (stereo not drawn)	34%*
COc1ccc2cc3cc(C(=O)NCc4ccc(F)cc4)sc3nc2c1	31%*
O=C1OC(Nc2ccc(Cl)cc2Cl)c2ccccc21 (stereo not drawn)	i
Cc1ccc(-n2nc3c(c2NC(=O)Cc2ccccc2)CSC3)c(C)c1	i
CCCCn1cnc2c(cnn2-c2ccc(F)cc2)c1=O	i
CCC1CN(c2cncc(C(=O)N(C)C)n2)CCC(=O)N1Cc1ccccc1 (stereo not drawn)	i
CCCCNc1nc2c(c(=O)n(C)c(=O)n2C)n1Cc1cccc(Cl)c1	i
CC(=O)c1cccc(NC(=O)C(C(C)C)N2C(=O)c3ccccc3C2=O)c1 (stereo not drawn)	i
COc1ccc(N2C(=O)C3C(c4ccc(C)cc4)OC4(C(=O)c5ccccc5C4=O)C3C2=O)cc1 (stereo not drawn)	i
Cc1c(Cl)cccc1NS(=O)(=O)c1ccc2c(c1)CCN2C(=O)C1CC1	i
O=C(c1ccccc1[N+](=O)[O-])N1CCCCC1	i
CCSc1nc2c(c(=O)n1-c1ccc(C)cc1)SCC2	33%*!
CCOc1ccc(C(=O)Nc2cccc(Cl)c2)cc1Br	i
O=C(Nc1nc2ccc(Cl)cc2s1)c1ccccc1[N+](=O)[O-]	i
